Only a selection was taken, and hits are over-represented in it overall.
TTR transcr act – increases transthyretin transcription; SH-SY5Y TTR promoter Gaussia luciferase, luminescence; 100% = recombinant luciferase protein wells; activation, % at 16.7 µM; 1.3% of 92,000 active; AID 1117267;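 active means activation above the mean of all tested compounds plus 3 SD, cut at about 9.5% in these data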;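 further: cells exposed to compounds for one day before reading; 0% = median of all test compound wells on the plate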
TTR inh HuH7 – HuH7 TTR transcription inhibition, counter-screen; HuH7 TTR promoter-Gaussia luciferase reporter, luminescence; shares compounds with TTR transcr act; 4% of 1,100 active; inhibition, % at 16.7 µM;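 active means average inhibition above the solvent-only control wells' mean plus 3 SD, cut at about 15% in these data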;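 further: 0% = cells with DMSO only and 100% = cells with inhibitor control FD; inhibitors lower well luminescence so higher value means more inhibition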
TTR up confirm – confirmation of human transthyretin transcription activators. AID 1117280. shares compounds with TTR transcr act. SHSY5Y TTR promoter Gaussia luciferase, luminescence; 100% = purified Lucia enzyme wells, no cells. 1,100 tested, under 10 active. activation, % at 16.7 µM;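 active means mean activation above a set limit taken from the earlier primary screen, cut at about 11% in these data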;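 further: 0% = DMSO-treated cells and 100% = recombinant Lucia luciferase without cells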
An asterisk follows results filed as active.

SMILES	TTR transcr act	others
Cc1cccc(C)c1NC(=O)CN(C)C(=O)c1cc(S(=O)(=O)N(C)C)ccc1N1CCCC1	2
O=C(C1CCN(S(=O)(=O)c2ccccc2[N+](=O)[O-])CC1)N1CCOCC1	0
O=C(CCCCCN1C(=O)[C@@H]2Cc3ccccc3CN2C1=O)Nc1cccc(F)c1	-3
Cc1cccc(NC(c2ccc(O)cc2)c2ccc3ccc(C)nc3c2O)n1 (configuration not stated)	15*	TTR inh HuH7=20*;TTR up confirm=0
Cc1cc(C)c(NC(=O)COC(=O)c2ccncc2)c(C)c1	0
COc1ccc(C2(C)NC(=O)N(CC(=O)N(c3ccccc3)C3CCS(=O)(=O)C3)C2=O)cc1 (configuration not stated)	-1
COC(=O)[C@]12C[C@H](CC(=O)NCC3CCCCC3)C(=O)N(Cc3ccccc3)C1=C[C@H](COCc1ccccc1)O[C@@H]2C	-1
COc1ccc(Cn2ccc3ccc(-c4ccc5ccn(Cc6ccc(OC)cc6)c5c4)cc32)cc1	-1
COC(=O)[C@]12C[C@H](CC(=O)N3CCCCC3)C(=O)N(Cc3ccco3)C1=C[C@H](C1CCCC1)O[C@@H]2C	0
COC(=O)C1CN(Cc2ccccc2)CCS(=O)(=O)N1Cc1cn(Cc2ccccc2Br)nn1 (configuration not stated)	-1
O=C(Cc1ccc(NC(=O)C2CCN(C(=O)C3CCCCC3)CC2)cc1)Nc1ccc(C(=O)N2CCOCC2)cc1	-1
C=CCOc1ccc(/C=C2\SC(=S)N(C(C(=O)O)c3ccccc3)C2=O)cc1 (configuration not stated)	0
Cc1ccc(CCNC(=O)CCNS(=O)(=O)c2ccc3c(c2)c(=O)n(C)c(=O)n3C)cc1	9.9*	TTR inh HuH7=-6;TTR up confirm=-1
O=C(CSc1nnc(-c2ccc(C(F)(F)F)cn2)s1)c1ccc(Cl)cc1	-2
COC(=O)c1ccc(Cn2ccc3ccc(-c4ccc5ccn(C(=O)C6CCCCC6)c5c4)cc32)cc1	4
O=C(NCC(c1ccccc1)c1ccccc1)[C@H](Cc1ccccc1)NC1(C(=O)NC2CCCCC2)CCCC1	0
O=C(N/N=C/C=C/c1ccccc1)c1n[nH]c2c1CCC2	11*	TTR inh HuH7=14;TTR up confirm=-1
COC(=O)c1ccccc1NC(=O)c1nc2nc(C)cc(C(F)F)n2n1	9.8*	TTR inh HuH7=-9;TTR up confirm=0
COC(=O)c1cnn(-c2ccc(Cl)cc2)c1/C=N/NC(=S)Nc1ccccc1	-2
Cc1ccccc1CNC1CCC12CCC(c1ccccc1)CC2 (configuration not stated)	1
C=CC[C@@H]1NN2C(=O)[C@@H](C)[C@@H]3c4ccccc4C=NN3[C@@H]2c2ccccc21	1
CN(C)S(=O)(=O)c1cccc(NC(=O)COC(=O)c2cn(-c3ccccc3)nc2-c2ccccc2)c1	15*	TTR inh HuH7=-16;TTR up confirm=0
C/C(=N\NC(=O)c1ccc(Cl)c(S(=O)(=O)Nc2ccccc2Cl)c1)c1ccncc1	-2
CC(=O)CC(=O)Nc1ccc2ccccc2c1	-1
CSCC[C@H](NC(=O)[C@H]1CC[C@H](CNC(=O)[C@@H]2CCCN2)CC1)C(=O)O	1
SMILES	TTR transcr act	others
CCOC(=O)C1=C[C@@H](C(C)(C)C)N(S(=O)(=O)c2ccc([N+](=O)[O-])cc2)[C@H]1c1ccccc1	-3
O=C(c1ccccc1)n1ccc2ccc(-c3ccc4ccn(Cc5ccccc5)c4c3)cc21	1
COc1ccc(CN2CCN(Cc3cccc(Oc4ccccc4)c3)CC2)c(OC)c1OC	-2
CCc1ccc2[nH]c(=O)c(CN(Cc3ccco3)C(=S)NCC3CCCO3)cc2c1 (configuration not stated)	12*	TTR inh HuH7=-24;TTR up confirm=2
Cc1onc(-c2ccccc2)c1C(=O)Nc1cccc(S(=O)(=O)N2CCCCC2)c1	1
CC(C)C[C@H](NC(=O)OC(C)(C)C)C(=O)N[C@@H](CO)[C@H](O)[C@@H]1C[C@@H]1C(=O)N1CCCC1	10*
COC(=O)C[C@H]1C=C[C@H](NS(=O)(=O)c2cn(C)cn2)[C@@H](CO)O1	0
C[C@@H]1CN([C@@H](C)CO)C(=O)c2cccc(NC(=O)Nc3cccc4ccccc34)c2O[C@H]1CN(C)S(=O)(=O)c1ccc2c(c1)OCCO2	-2
CCc1cc2c(SCC(=O)C(C#N)=C3N(C)c4ccccc4N3C)ncnc2s1	9.9*	TTR inh HuH7=-29;TTR up confirm=0
CNC(=S)N(Cc1ccco1)Cc1cc2cc3c(cc2[nH]c1=O)OCCO3	-2
COc1ccc(-c2cc(CCC(=O)N3CCN(c4cc(C)ccc4C)CC3)[nH]n2)cc1	-3
COc1ccccc1C1=NOC(Cn2c(=O)c3c(ncn3C)n(C)c2=O)C1 (configuration not stated)	16*	TTR inh HuH7=-15;TTR up confirm=1
Nc1nc(SCC(=O)Nc2cc(Cl)ccc2Cl)n[nH]1	4
CC(=O)OCCN(C)c1cc(SC(C)C)c2nonc2c1[N+](=O)[O-]	18*	TTR inh HuH7=1;TTR up confirm=0
CC1(C)CC(=O)C2=C(C1)N=C1SCCC(=O)N1C2c1ccccc1 (configuration not stated)	-1
COc1ccc2cc3c(N)nn(C(=O)c4ccc(Cl)c([N+](=O)[O-])c4)c3nc2c1	-1
CC1CCN(C(=O)c2[nH]cnc2C(=O)N2CCN(c3ccccc3)CC2)CC1	-1
O=C1NC(=O)C2C3OC(C(Br)C3Br)C12 (configuration not stated)	5
COc1cc(/C=N/NC(=O)c2cc(-c3ccc4c(c3)OCO4)n[nH]2)ccc1O	-3
Cc1cccc(NC(=O)C(C)Sc2nc3ccccc3c(=O)n2CCCN2CCOCC2)c1 (configuration not stated)	21*	TTR inh HuH7=-11;TTR up confirm=1
Cc1cc(Br)ccc1OCCNCc1ccccc1	-1
COC(=O)CC1C(=O)NCCN1C(=O)OC(C)(C)C (configuration not stated)	-2
COc1ncnc2c1ncn2CCCN(C)Cc1ccco1	-1
Cc1cccc(CN2C[C@]34C=C[C@@H](C[C@@H]3S2(=O)=O)O4)c1	-1
O=C(CCNS(=O)(=O)c1ccccc1)NNC(=O)COc1ccc(Cl)cc1	2
SMILES	TTR transcr act	others
CCOC(=O)C(NC(=O)c1ccccc1)(OCC1(CC)COC1)C(F)(F)F (configuration not stated)	-3
CC1(c2cc([N+](=O)[O-])cc([N+](=O)[O-])c2)CC(C)(C)N(C(=O)c2ccccc2)c2ccccc21 (configuration not stated)	14*
COc1cc(-c2cc(C(=O)O)c3cc4c(cc3n2)OCCO4)cc(OC)c1OC	2
CCCCn1nnnc1C1c2ccccc2OCC(=O)N1Cc1ccc2c(c1)OCO2 (configuration not stated)	4
CCCCC(=O)Nc1ccc(NC(=O)CCCC)nc1	0
CC(C)S(=O)(=O)N1CCCC(c2cc(C(=O)Nc3ccc(F)c(Cl)c3)no2)C1 (configuration not stated)	-2
Nc1ccc2c(c1)N=[N+]([O-])c1cc(N)ccc1C2	0
COC(=O)NC1(C(F)(F)F)C(=O)NC(C)=C1C(=O)OC (configuration not stated)	19*	TTR inh HuH7=-9;TTR up confirm=-1
CN1CCN(c2ccc([N+](=O)[O-])cc2C(=O)c2ccccc2)CC1	-2
O=C(CN1CCC(NC(=O)c2ccccc2Cl)CC1)NCc1ccccc1	0
CCOc1cc2[nH]c(=S)n(CCCCC(=O)NCc3ccco3)c(=O)c2cc1OCC	1
O=c1c2ccccc2sc2nc(C3CCCCC3)n(Cc3ccco3)c(=O)c12	17*	TTR inh HuH7=2;TTR up confirm=-1
COC(=O)[C@]12C[C@H](CC(=O)NCCc3ccccc3OC)C(=O)N(Cc3ccc(Cl)cc3Cl)C1=C[C@H](C1CCCC1)O[C@@H]2C	0
COc1ccc(CCN=C(N)NS(=O)(=O)c2cccs2)cc1OC	4
Cc1cc(C)n2nc(-c3cccc(Br)c3)cc2n1	0

Source: PubChem BioAssay (The Scripps Research Institute Molecular Screening Center)
